Hits are enriched below; roughly 12% of the tested compounds scored in any of these assays.
Pf growth 48h: Primary qHTS for delayed death inhibitors of the malarial parasite plastid, 48 hour incubation; 310,000 tested, 5.9% active; Potency, µM (doses to about 28.7 µM), for inactives: at the highest dose activity change, negative = inhibition, usual class: inhibitors; P. falciparum luciferase growth in erythrocytes, 48 h; further: on the % scale 0 is the no-effect control and ±100 the full control effect
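First compound was added to culture medium, then infected red cells at 0.1% parasitemia and 2% hematocrit (final). After incubation at 37 C under 5% CO2, luciferase detection reagent was dispensed and light output recorded.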
Pf growth 96h: Primary qHTS for delayed death inhibitors of the malarial parasite plastid, 96 hour incubation. P. falciparum luciferase reporter growth, 96 h. Potency, µM (titrated, usually from 28.7 µM), for the others: at the highest dose activity change, negative = inhibition, most hits filed as inhibitors. 320,000 tested, 6.9% active; further: on the % scale 0 is the no-effect control and ±100 the full control effect
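Two-generation exposure (96 h) targets delayed-death phenotype. Reporter parasites carrying integrated firefly luciferase, in red cells at 2% hematocrit and 0.05% parasitemia final, kept at 37 C, 5% CO2; luminescence loss indicates inhibition.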
SARS PLpro yeast: qHTS of Yeast-based Assay for SARS-CoV PLP; S. cerevisiae expressing SARS-CoV PLpro, growth rescue; AID 485353, 2010; Potency, µM (doses to about 32.9 µM), without a hit: at the top dose activity, positive = growth rescue, usual class: activators; 330,000 tested, 0.19% active; calls by dose curve; further: 0% is about no effect; nearly all actives have a fitted effect of over 55% in size
Sm TGR block: qHTS Assay for the Inhibitors of Schistosoma Mansoni Peroxiredoxins. Potency, µM (titrated, usually from 114 µM), inactives show at the highest dose activity change, negative = inhibition, usual class: inhibitors. purified TGR, DTNB reduction, TNB absorbance 405 nm. Schistosoma mansoni thioredoxin glutathione reductase (TGR), Q962Y6. 360,000 tested, 3% active. AID 485364, 2010; further: on the % scale 0 is the no-effect control and ±100 the full control effect; nearly all actives have a fitted effect of over 60% in size
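Kinetic colorimetric format: TGR-catalysed, NADPH-driven DTNB reduction monitored via TNB absorbance. Enzyme dispensed at 20 nM; compound exposure 15 min at room temperature before reaction start.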
The depositor's hits bear a star; ? = inconclusive; nt = no result given; [ ] = dose if it differs, or a comment. Unless noted, the call rests on the fitted dose curve; in most records, active means well fitted curve in the direction sought with a large enough effect; inconclusive means small, poorly fitted or top-dose-only effect, or another doubt; inactive means no such curve, though single readings can be large; an effect the other way counts as inactive or inconclusive. Potency means the concentration at half of the fitted maximal effect.

SMILES	Pf growth 48h	Pf growth 96h	SARS PLpro yeast	Sm TGR block
CC(=O)c1ccc(N2C(=O)C3C4C=CC(CC4)C3C2=O)cc1 (centres undefined)	44.8%	?	0.9%	11.8%
CC(C)(C)CC(C)(C)c1cc(Cc2cc(C(C)(C)CC(C)(C)C)cc(-n3nc4ccccc4n3)c2O)c(O)c(-n2nc3ccccc3n2)c1	-5.1%	2.9%	nt	nt
Cc1cc(-c2ccccc2)nc(=O)[nH]1	19.5%	6.57µM*	2.6%	0.0%
Cc1ccc(NC(=O)Cn2c(=O)c(C(F)(F)F)nc3ccccc32)c(C)c1	nt	nt	nt	8.5%
CC(C)Cn1c([N+](=O)[O-])nc2c1c(=O)[nH]c(=O)n2C	?	?	11.7%	22.4µM*
c1ccc2c(N3CCOCC3)nc(N3CCOCC3)nc2c1	?	4.15µM*	3.0%	-4.5%
CCOc1ccc(NC(=O)CCc2nnc3ccc(N4CCC(C)CC4)nn23)cc1	9.28µM*	?	1.0%	-3.1%
O=[N+]([O-])c1ccc(/C=C2\CCC(C3=CCCC3)=C2N2CCOCC2)cc1	44.1%	110.7%	-63.8%	31.6µM*
O=C(NCCN1CCOCC1)c1ccc(Cl)c([N+](=O)[O-])c1	0.0%	290.2%	-5.0%	-20.4%
Cc1ccc(-n2nc3c(N4CCC(C(=O)N5CCCCCC5)CC4)nnc(C)c3c2C)cc1	?	11.7µM*	-1.6%	-18.6%
CC(=O)NC(Cc1c[nH]c2ccccc12)C(=O)OCC(=O)Nc1ccc2c(c1)OCO2 (centres undefined)	15.7%	-13.4%	4.6%	10µM*
Cc1cc(C)cc(NC(=O)CN2C(=O)COc3ccc(S(=O)(=O)N4CCCC4)cc32)c1	0.2%	?	13.3%	-9.7%
COc1cc(CNCCN(C)C)c(Br)cc1OCC(=O)NCc1ccccc1	-1.4%	-2.7%	7.0%	-2.0%
CCOC(=O)[C@H]1[C@H]2COc3ccc(C)cc3[C@@H]2N2C(=O)CN(Cc3ccc(C)cc3)C(=O)[C@@]12C	?	?	-3.5%	-10.1%
Cc1ccc(OCC(=O)N(Cc2cccc(F)c2)C2CCS(=O)(=O)C2)cc1 (centres undefined)	?	10.4µM*	7.2%	7.5%
Cc1cccc2sc(N(CCCN(C)C)C(=O)c3ccc(C(=O)c4ccccc4)cc3)nc12	6.57µM*	-101.7%	0.0%	-2.2%
COc1ccc(CN2C(=O)C(Cc3ccccc3)Nc3ncnc(N4CCCCC4)c32)cc1 (centres undefined)	5.22µM*	11.7µM*	1.5%	36.6%
N#CCC(=O)Nc1ccc(C(=O)OCC(=O)Nc2ccc3ccccc3c2)cc1	13.1µM*	-13.7%	-3.0%	-1.1%
CCSc1nc2n(n1)C(c1cccc(F)c1)C1=C(CCCC1=O)N2 (centres undefined)	?	?	-3.6%	6.3%
O=C(Nc1ccccc1)C1CCCCN1S(=O)(=O)c1ccccc1 (centres undefined)	-4.6%	3.2%	-2.8%	-0.4%
CCCC(c1nnnn1Cc1ccco1)N1CCN(C2CCCC2)CC1 (centres undefined)	-10.5%	11.7µM*	5.6%	-1.6%
CC(C)N1CCc2c(sc(NC(=O)c3ccc(S(=O)(=O)N(C)C4CCCCC4)cc3)c2C(N)=O)C1	nt	nt	nt	2.7%
COc1ccc(C(=O)Nc2ccc(N3CCCCCC3)cc2)cc1S(=O)(=O)N1CCOCC1	11.7µM*	?	-0.9%	-13.2%
CCc1ccc(Sc2cc(C(=O)NCc3ccccc3OC)c3ccccc3n2)cc1	nt	nt	nt	4.5%
Cc1c(C#N)c2ccccc2n1CC(=O)N1CCCc2ccccc21	3.29µM*	35.6%	2.0%	3.1%
SMILES	Pf growth 48h	Pf growth 96h	SARS PLpro yeast	Sm TGR block
COc1ccc(NC(=S)NC(=O)c2ccccc2)cn1	39.1%	207.8%	-2.0%	35.5µM*
C1CCCC(N2CCNCC2)CC1	16.3%	2.94µM*	10.1%	6.9%
CC1=NN(c2ccc([N+](=O)[O-])cc2)C(=O)/C1=C\N(C)C	20.7%	7.38µM*	-82.1%	?
CCC(C)N(C(=O)Cn1nnc2ccccc21)C(C(=O)Nc1ccc(F)cc1)c1cccc(OC)c1 (centres undefined)	?	10.4µM*	-2.4%	-14.7%
CCCCNC(=S)N=Nc1c(O)[nH]c2ccccc12	?	9.28µM*	-11.6%	10.9%
COc1ccc(C(=O)NC2CCCCCC2)cc1S(=O)(=O)N1CCCC1	-24.2%	?	-5.5%	-0.8%
O=C(NCCc1cccs1)C1CC(c2cccc(F)c2)=NO1 (centres undefined)	?	1.65µM*	-2.0%	3.8%
CCOC(=O)c1c(C)[nH]c(CCC(=O)Nc2ccc(N(CC)CC)cc2C)c1C	nt	nt	nt	-13.6%
CCc1ccc2nc(N(CCN(CC)CC)C(=O)c3ccco3)sc2c1	nt	nt	nt	6.8%
O=C(Cc1ccccc1[N+](=O)[O-])N1CCc2ccccc2C1	0.0%	1.17µM*	-2.0%	29.3%
COc1ccc(C(=O)N/C(=C\c2cn(S(=O)(=O)N(C)C)c3ccccc23)C(=O)NCCCn2ccnc2)cc1	11.7µM*	23.6%	-4.7%	-9.6%
COc1cc2c(cc1OC)CN(c1ccc([N+](=O)[O-])cc1C#N)CC2	-6.7%	14.7µM*	-20.8%	3.6%
CCOC(=O)c1c(NC(=O)CSc2nncs2)sc(C)c1-c1ccccc1	-7.2%	?	4.2%	1.1%
COc1ccc2c(c1)C(=O)N1[C@H]3c4cc(OC)ccc4OC[C@@H]3[C@H](c3ccccc3)[C@]1(C)C(=O)N2	13.1µM*	?	-2.4%	-1.0%
O=C(CN1C(=O)/C(=C/c2ccccc2)SC1=S)N1CCN(CCc2ccccn2)CC1	6.0%	?	0.8%	0.0%
Nc1nnc(Cc2ccc(F)cc2)s1	10.4µM*	1.9%	-0.4%	-9.0%
Cc1c(Cl)cccc1NC(=O)Cn1c(CCC(=O)O)ccc1-c1cccs1	nt	nt	nt	-26.4%
CN(CC(=O)Nc1ccc(Cl)cc1)c1ccc(S(=O)(=O)N2CCCCC2)cc1[N+](=O)[O-]	?	2.94µM*	5.8%	-1.3%
COc1ccc2[nH]c(=O)c(CN(CC3CCCO3)C(=O)Nc3ccc(F)cc3)cc2c1 (centres undefined)	26.5%	26.6%	6.6%	7.3%
CN(C)S(=O)(=O)c1cc(C(=O)Nc2ccccc2C(=O)NC2CC2)ccc1Cl	?	?	4.2%	?
Cc1cccc(NC(=O)CCc2c(C)nc3c(c(C)nn3C(C)(C)C)c2C)c1C	nt	nt	nt	0.3%
O=C(CCC1N=C2c3ccccc3N=C(SCc3ccc(Cl)cc3)N2C1=O)NC1CCCCC1 (centres undefined)	nt	nt	nt	-0.1%
C[C@]12CCC(O)CC1=CCC1C2CC[C@]2(C)/C(=N\NC(N)=S)CCC12 (some centres undefined)	7.3%	?	0.4%	-18.3%
COc1ccccc1NS(=O)(=O)c1cc(NC(=O)C(C)(C)C)ccc1N1CCOCC1	?	?	0.7%	1.8%
